Assay results published in PubChem BioAssay (EPA / NIEHS).
Values joined by “and” are separate entries in the source; they are usually repeats but may differ in a detail not shown here. Identical values can stand only once. Some structures have more than one record in an assay (separate samples or runs), and their calls can disagree. Active and inactive are the calls of the source. How the source made its calls: active means hit-call score of the fitted dose curve at least 0.9, where 1 is the maximum; inactive means score below 0.9.

read-out: Interleukin-8 (IL8), CXCL8 (gene 3576); assay: BSK_KF3CT_IL8: BioMAP Diversity Plus: KF3CT Assay for Interleukin-8 (IL8) Biomarker Activity (AID 2284254); conditions: primary human keratinocytes with fibroblasts
In short: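 IL-8 by ELISA in primary human skin co-culture (keratinocytes plus fibroblasts) 24 h post-dose, DMSO as baseline. Cytotoxicity assessed in parallel by sulforhodamine B total-protein staining.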

Row | Structure (SMILES) | outcome | AC50
1 | C=CC(=O)OCCC(F)(F)C(F)(F)C(F)(F)C(F)(F)F | inactive | –
2 | OCC(F)(F)C(F)(F)C(F)(F)C(F)(F)C(F)(F)C(F)(F)CO | inactive | –
3 | NCC(F)(F)C(F)(F)C(F)(F)C(F)(F)C(F)(F)C(F)(F)C(F)(F)C(F)(F)F | inactive | –
4 | O=S(=O)(OCC(F)(F)F)C(F)(F)C(F)(F)C(F)(F)C(F)(F)F | inactive | –
5 | O=S(=O)(O)CCC(F)(F)C(F)(F)C(F)(F)C(F)(F)F | inactive | –
6 | O=C(O)C(F)(F)C(F)(F)C(F)(F)OC(F)(C(F)(F)F)C(F)(F)F | inactive | 16.5 µM (active)
7 | O=C(F)C1(F)C(F)(F)C(F)(F)C(F)(F)C(F)(F)C1(F)F | inactive | –
8 | CNS(=O)(=O)C(F)(F)C(F)(F)C(F)(F)C(F)(F)C(F)(F)C(F)(F)C(F)(F)C(F)(F)F | – | 8.13 µM (active) and 9.41 µM (active)
9 | NS(=O)(=O)C(F)(F)C(F)(F)C(F)(F)C(F)(F)C(F)(F)C(F)(F)F | inactive | –
10 | O=C(O)C(F)(F)C(F)(F)C(F)(F)OC(F)(F)F | inactive | –
11 | COC(F)(C(F)F)C(F)(F)F (centres undefined) | inactive | –
12 | CCOC(=O)CC(=O)C(F)(F)C(F)(F)F | inactive | –
13 | CN(C(=O)C(F)(F)C(F)(F)C(F)(F)F)[Si](C)(C)C | inactive | –
14 | CCN=C1C=CC(=C(c2ccc(N(CC)CC)cc2)c2ccc(N(CC)CC)cc2)c2ccccc21 | inactive | 2.34 µM (active)
15 | NC(=O)C(F)(F)C(F)(F)C(F)(F)C(F)F | inactive | –
16 | O=S(=O)(Cl)C(F)(F)C(F)(F)C(F)(F)C(F)(F)C(F)(F)C(F)(F)C(F)(F)C(F)(F)F | inactive | –
17 | O=C(O)C(F)(F)C(F)(F)C(F)(F)C(F)(F)C(F)(F)C(F)(F)C(F)F | inactive | 17.2 µM (active)
18 | O=C(O)CCC(F)(F)C(F)(F)C(F)(F)C(F)(F)C(F)(F)C(F)(F)C(F)(F)F | inactive | 4.26 µM (active)
19 | CCN(CCO)S(=O)(=O)C(F)(F)C(F)(F)C(F)(F)C(F)(F)C(F)(F)C(F)(F)C(F)(F)C(F)(F)F | inactive | 5.61 µM (active)
20 | O=C(O)C(F)(F)C(F)(F)C(F)(F)C(=O)O | inactive | –

read-out: Macrophage Inflammatory Protein-1 Alpha (MIP1a), CCL3 (gene 6348); assay: BSK_IMphg_MIP1a: BioMAP Diversity Plus: IMphg Assay for Macrophage Inflammatory Protein-1 Alpha (MIP1a) Biomarker Activity (AID 2284255); conditions: primary human endothelial cells with macrophages
In short: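 MIP-1a protein levels were quantified by ELISA after 24 h treatment of human endothelial cell–macrophage co-cultures, compared with DMSO. Parallel cultures were fixed with TCA and stained with 0.1% SRB to gauge overt cytotoxicity.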

Row | Structure (SMILES) | outcome | AC50
21 | C=CC(=O)OCCC(F)(F)C(F)(F)C(F)(F)C(F)(F)F | inactive | –
22 | OCC(F)(F)C(F)(F)C(F)(F)C(F)(F)C(F)(F)C(F)(F)CO | inactive | –
23 | NCC(F)(F)C(F)(F)C(F)(F)C(F)(F)C(F)(F)C(F)(F)C(F)(F)C(F)(F)F | inactive | –
24 | O=S(=O)(OCC(F)(F)F)C(F)(F)C(F)(F)C(F)(F)C(F)(F)F | – | 21 µM (active) and 5.95 µM (active)
25 | O=S(=O)(O)CCC(F)(F)C(F)(F)C(F)(F)C(F)(F)F | inactive | –
26 | O=C(O)C(F)(F)C(F)(F)C(F)(F)OC(F)(C(F)(F)F)C(F)(F)F | inactive | –
27 | O=C(F)C1(F)C(F)(F)C(F)(F)C(F)(F)C(F)(F)C1(F)F | inactive | –
28 | CNS(=O)(=O)C(F)(F)C(F)(F)C(F)(F)C(F)(F)C(F)(F)C(F)(F)C(F)(F)C(F)(F)F | inactive | –
29 | NS(=O)(=O)C(F)(F)C(F)(F)C(F)(F)C(F)(F)C(F)(F)C(F)(F)F | inactive | –
30 | O=C(O)C(F)(F)C(F)(F)C(F)(F)OC(F)(F)F | inactive | –
31 | COC(F)(C(F)F)C(F)(F)F (centres undefined) | inactive | –
32 | CCOC(=O)CC(=O)C(F)(F)C(F)(F)F | inactive | –
33 | CN(C(=O)C(F)(F)C(F)(F)C(F)(F)F)[Si](C)(C)C | inactive | –
34 | NC(=O)C(F)(F)C(F)(F)C(F)(F)C(F)F | inactive | –
35 | O=S(=O)(Cl)C(F)(F)C(F)(F)C(F)(F)C(F)(F)C(F)(F)C(F)(F)C(F)(F)C(F)(F)F | inactive | –
36 | O=C(O)C(F)(F)C(F)(F)C(F)(F)C(F)(F)C(F)(F)C(F)(F)C(F)F | inactive | –
37 | O=C(O)CCC(F)(F)C(F)(F)C(F)(F)C(F)(F)C(F)(F)C(F)(F)C(F)(F)F | – | 1.39 µM (active) and 1.57 µM (active)
38 | CCN(CCO)S(=O)(=O)C(F)(F)C(F)(F)C(F)(F)C(F)(F)C(F)(F)C(F)(F)C(F)(F)C(F)(F)F | – | 1.54 µM (active) and 12.7 µM (active)
39 | O=C(O)C(F)(F)C(F)(F)C(F)(F)C(=O)O | inactive | –
